# ChEMBL document CHEMBL1157539, “Thousands of chemical starting points for antimalarial lead identification” (Nature, 2010)
# How the values were obtained:
# Assay type in all cases: functional
# [1] = tested on: Plasmodium falciparum; assay: GSK_TCMDC: Inhibition of Plasmodium falciparum 3D7 in whole red blood cells, using parasite LDH activity as an index of growth. Test compounds present at 2uM
# [2] = tested on: Plasmodium falciparum; assay: GSK_TCMDC: Inhibition of Plasmodium falciparum Dd2 in whole red blood cells, using parasite LDH activity as an index of growth. Test compounds present at 2uM
# [3] = tested on: HepG2; assay: GSK_TCMDC: Percent inhibition of human HepG2 cell line. Test compounds present at 10uM.
Structure (SMILES),Inhibition [1] [%],Inhibition [2] [%],Inhibition [3] [%]
O=C(/C=C/c1ccc(Cl)c(Cl)c1)N1CCC(CN2CCC(Cc3nc4ccccc4[nH]3)CC2)CC1,100,95,34
CC(C)(C)c1ccc(OCC(=O)NC2CCN(c3ccnc4cc(Cl)ccc34)C2)cc1.O=C(O)C(F)(F)F (stereo not given),98,100,17
CC(C)[C@H]1CC[C@H](C)C[C@@H]1OC(=O)N[C@@H](Cc1ccc(O)cc1)C(=O)NC1CCN(Cc2ccc(OCCCN(C)C)cc2)C1 (stereo not given in full),99,64,27
O=C(Nc1cccc(-c2nn3ccccc3c2-c2ccnc(Nc3ccc(C(=O)N4CCOCC4)cc3)n2)c1)c1c(F)cccc1F,99,97,72
COc1ccccc1-c1ccc(CNC(=O)C(CN2CCN(C)CC2)c2ccccc2)cc1 (stereo not given),90,4,3
CCCCCCN(C(=O)OCc1ccccc1)C1CCN(C(=O)OC(C)(C)C)CC1C(=O)OCC (stereo not given),96,96,9
CC1CCc2sc(-c3nnc(SC(C)C(=O)N4CCCC4)o3)cc2C1 (stereo not given),93,94,1
COc1ccc2c(=NN=Cc3ccncc3)cc(C)[nH]c2c1,99,95,0
Cc1cc(CNC(c2ccccc2)C2CCC2)cc(C)c1O (stereo not given),94,48,78
O=C(NC1CCN(Cc2ccccc2O)C1)c1cccc(C(F)(F)F)c1.O=C(O)C(F)(F)F (stereo not given),98,62,0
